Measurements published in the supplement of paper PMC6555819.

tested on: VDR:RXRa (NR concentration 270 nM, RXRa partner concentration 90 nM); test: PBM binding z-score (relative to random genomic background probes); higher = stronger binding; sequences stand for … in GC…GCGATTGACAGCGTAGAATGAAGG
Experimental: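 Protein-binding microarray (Agilent 4x180K custom design, double-stranded 60-nt probes: 5' GC cap, 34-nt variable region, 24-nt constant primer region; full probe sequence given). Purified or IVT nuclear receptor:RXRα heterodimers (3:1 NR:RXRα, mostly 270:90 nM) or homodimers were incubated for 1 h in PBS with 2% milk and no ligand, then detected with Alexa488 antibodies. Fluorescence from o1-orientation probes (~5 replicates averaged) was converted to z-scores against 500 random hg19 background probes. Variable regions are seed direct-repeat (DR0–DR5) sites, all their single-nucleotide variants and half-site ablations.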

Sequence | PBM binding z-score
CGTGCAAGGTCAATGCTAGGTCAGTGAAAGCATT | 5.24
GAGACAGGGTCAGCTAGAGGCCAGAGTATGGAAA | 3.22
GAAACGAGGGCAAAGTTGATAGCATCTGTCGACG | 1.69
CTCGAACGGTCGTGCTCAGGTGAGTATACCAAAC | -0.344
GCTACTTGGTCAGTAAAAGGTCACACACCGGTCG | 4.16
CGTCGAAGTTCAACTAAGGTAACGTAAAGCACGC | 3.43
TGAATGAGGTTATAAGGTCAGGGAACGTTGCAAA | 4.04
CTACCAGGGTGAACAAGGTCGTTGATTACTATTC | 6.27
CCTCCGAGGACAACAGGAGGTCAGAGCTGCCAGA | 2.27
TCGAGTAGGTTAGTCGGGGCGTTCAGCCAACATA | 1.48
CGTCCAAGGTCAATGCTAAGTCAGTGAAAGCATT | 3.83
AATACAGGGTTATCGTAGGCCAGAGTACGCACAG | 1.61
TCATATAGGTAAACAGGTGAAAGTACGTAAGTTA | 1.48
AGAACGAGGGCAATGAGTTGGTAGCACGGGTGGC | 4.09
AGTTAAAGTTCAGGACGAGGTAACGTAAAGCACG | 3.01
ATCTCTAGGTAACAAGATCAGTGAAAGAGAGGAC | 0.388
AGTCAAAATTCATCTAGGTAACGTAAGATATGCT | -0.0109
ATCGAAAGATCGAAGGTGAGTATACCCACCCGAA | 0.0219
ATCTCTAGGTAAGATTCAGTTCAGTGAAGAACGC | 0.961
CCTACTGCGCCAAAGGTCATTGATTCCAATGCTC | 4.85

Sequence | PBM binding z-score
TGAATGAGGTTAAAGATAAGGGAACGTGGCGTCG | 1.36
CAAACTAGGTCACGAAAGGCCAAAGTCGAATGAC | 4.15
GCTTACGGGACAAAGGTTATAGCATGAATAGAAT | 1.24
AGTCAAAGTTCAGGGCGAGGTAACGTAAAGCACG | 3.27
CCTTACGGGTCAAGGTTACAGCACGGGTGGTACG | 3.34
TCTGCTAGGTCAACGATGGCCAGCTAATCTGCTA | 1.13
TCTCGGAGGCCACGAAGGTCAGAGCTTTCCAGAG | 3.69
TTACCAAGGTGAGCTGAGGTCTTTGATCCAACTC | 0.497
CATACAGAGTCAGCTAGGCCAGAGTAGGGACGGC | -0.518
CCGACTGGGGCAGAAAGGTTATCATACCATCCGG | 0.932
GTACCAACGTGAATAGGTCGTTGATGAGTAGGCG | -0.204
CCAACTGGGCCAAAGGTCATTGATTCCAATGCTC | 4.72
GCGACTGGGGCAAAGCAGGTTACCAGAAGGTTGG | 0.13
ATCTCTAGGTAACAAGTTCAATGAAAGAGAGGAC | 2.67
AGAATGAGGATACCAAAGATCAGGGAAACGCTTG | -0.361
TCTTGTAGATCAATAGAGGCTAAGAAAGTGCGCT | 0.377
AATACAGGGTCATCGTAGGCCAAAGTACGCACAG | 5.62
TCGCGTAGGTTACCAATGGGGCATTCAGCTTTCT | 0.236
AGAACGAGGTTACCAAAGATCAGGGAAACGCTTG | 1.32
CCTACTGGGCCACGAAAGGTCAGTGATTCAGTGA | 1.72
